# Sampled rows, rich in hits. Any-hit rate of the full collection: about 21%.
# ClpP mod – qHTS Assay for Activators of ClpP. 1.9% of 340,000 active. ATP-dependent Clp protease proteolytic subunit (Bacillus subtilis (strain 168)), P80244. Potency, µM (doses to about 57.5 µM), for the others: at the highest dose activity change, negative = active. purified B. subtilis ClpP, FRET peptide cleavage, 20 min. AID 651965, 2013; active means well fitted falling curve with a large enough effect; inconclusive means small, poorly fitted or top-dose-only effect; inactive means no such curve, though single readings can be large or run the other way; further: potency means the concentration at half of the fitted maximal effect; the source files actives as falling curves though it sought activators and does not explain the sign; nearly all actives have a fitted effect of over 65% in size
# Target sequence (P80244 whole entry, looked up): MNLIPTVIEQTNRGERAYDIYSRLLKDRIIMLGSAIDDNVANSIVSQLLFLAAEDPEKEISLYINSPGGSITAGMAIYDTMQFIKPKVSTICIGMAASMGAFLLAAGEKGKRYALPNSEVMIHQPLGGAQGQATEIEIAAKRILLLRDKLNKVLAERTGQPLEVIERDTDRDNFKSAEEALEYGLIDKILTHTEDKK
#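 Buffer: 100 mM Tris/HCl pH8, 100 mM KCl, 0.05% low protease BSA, 2.5% glycerol, 0.01% Tween-20. ClpP 10 microg/mL final; 20 min RT; delta FRET normalized to ADEP and DMSO controls.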
# D3 antag – qHTS of D3 Dopamine Receptor Antagonist: qHTS. D3R cells, DiscoveRx beta-arrestin luminescence, antagonist mode; stronger effect = lower value. max response, negative = inhibition, %. 2.5% of 360,000 active. AID 652054, 2013; in the data active means max response below about -50%; inconclusive means no clear call, values can overlap the other calls; further: on the % scale 0 is the no-effect control and ±100 the full control effect
# Target sequence (P35462 whole entry, looked up): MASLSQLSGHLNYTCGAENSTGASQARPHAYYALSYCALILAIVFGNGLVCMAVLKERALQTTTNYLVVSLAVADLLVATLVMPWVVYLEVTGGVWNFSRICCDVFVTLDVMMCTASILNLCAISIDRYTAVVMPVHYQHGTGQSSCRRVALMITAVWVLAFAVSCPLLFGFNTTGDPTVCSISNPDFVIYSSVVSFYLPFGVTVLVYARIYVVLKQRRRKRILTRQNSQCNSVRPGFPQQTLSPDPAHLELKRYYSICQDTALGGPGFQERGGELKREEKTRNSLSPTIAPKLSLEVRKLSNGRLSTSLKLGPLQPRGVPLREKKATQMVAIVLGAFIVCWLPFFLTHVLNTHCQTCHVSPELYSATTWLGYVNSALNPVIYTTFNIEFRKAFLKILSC
#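 Cells expressing the human receptor were seeded at 1500 cells/well, incubated overnight at 37 degrees C in 5% CO2, then exposed to library compounds with dopamine controls for 90 minutes at 37 degrees C before luminescent detection.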
# IL1B secr inh – qHTS for Inhibitors of Inflammasome Signaling: IL-1-beta AlphaLISA Primary Screen | THP-1 LPS/ATP IL-1B secretion, AlphaLISA, 16 h; stronger effect = lower value | activity change, % at 57.5 µM | 4.7% of 360,000 active; in the data active means activity change below about -50%; inconclusive means mostly about -30% to -49%; further: on the % scale 0 is the no-effect control and ±100 the full control effect
#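 THP-1 cells pretreated 1 hr with compounds (up to 57.5 uM final), then stimulated with LPS (250 ng/mL final) plus ATP (1.25 mM final); secreted IL-1B measured by AlphaLISA after 16 hr, decreased signal indicating inhibition.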
# TDP1 cell noCPT – qHTS for Inhibitors of human tyrosyl-DNA phosphodiesterase 1 (TDP1): qHTS in cells in absence of CPT. AID 686978, 2013. DT40 Tdp1-/- hTDP1 cells, no CPT, ATP luminescence, 48 h. 15% of 420,000 active. Potency, µM (highest dose often 46.2 µM), for the others: at the highest dose activity change, negative = growth inhibition, most hits filed as inhibitors; further: potency means the concentration at half of the fitted maximal effect; on the % scale 0 is the no-effect control and ±100 the full control effect; nearly all actives have a fitted effect of over 55% in size
#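 Growth of hTDP1-complemented DT40 Tdp1-knockout cells is measured by ATP luminescence after at least 48 hr compound exposure at 37 °C, with DMSO substituting for the 20 nM CPT used in the parallel screen.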
# DRD3 agonist – qHTS of D3 Dopamine Receptor Agonist: qHTS | AID 652048, 2013 | D(3) dopamine receptor (Homo sapiens), P35462 | max activation, % | D3R DiscoveRx beta-arrestin cells, luminescence, 90 min | 0.58% of 410,000 active; in the data active means max activation above about 30%; further: 0% is about no effect
#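 Agonist mode: compounds and dopamine controls were applied to plated cells for 90 min at 37 degrees C after an overnight attachment at 1500 cells/well. Luminescent read-out followed 30 - 60 minutes at room temperature with DiscoveRx detection reagent.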
# DT40 TDP1 CPT – qHTS for Inhibitors of human tyrosyl-DNA phosphodiesterase 1 (TDP1): qHTS in cells in presence of CPT; chicken DT40 Tdp1-/-;hTDP1 cells + 20 nM CPT, ATP luminescence, 48 h; Potency, µM (doses to about 46.2 µM), without a hit: at the highest dose activity change, negative = growth inhibition, hits mostly inhibitors; 12% of 420,000 active; AID 686979, 2013; further: potency means the concentration at half of the fitted maximal effect; on the % scale 0 is the no-effect control and ±100 the full control effect; nearly all actives have a fitted effect of over 55% in size
#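 Chicken DT40 Tdp1-/- cells complemented with human TDP1, 400 cells/well, exposed to compounds plus 20 nM camptothecin for at least 48 h at 37 C; viability read as ATP content by CellTiter-Glo luminescence.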
# An asterisk follows results filed as active; u = inconclusive; x = no result given; ! = a repeat was not active; [ ] = remark or other dose. Unless noted, the call rests on the fitted dose curve; in most records, active means well fitted inhibition curve with a large enough effect; inconclusive means small, poorly fitted or top-dose-only effect; inactive means flat fitted curve, though single readings scatter.
SMILES,ClpP mod,D3 antag,IL1B secr inh,TDP1 cell noCPT,DRD3 agonist,DT40 TDP1 CPT
CN(C)[C@@H]1C(=O)C(C(=O)NCN2CCCC2)=C(O)[C@@]2(O)C(=O)C3=C(O)c4c(O)cccc4[C@@](C)(O)C3C[C@@H]12 (stereo partly drawn),x,x,x,-1%[21.1 µM],-26,-15%[21.1 µM]
COCCNC(=O)c1cccc(OC2CCN(Cc3ccc(C(=O)OC)cc3)CC2)c1,x,-19,-16,-25%,-19,-11%
CN(C)C1=NC[C@H](Cc2ccccc2)N1CC1CCC(C(C)(C)C)CC1 (stereo partly drawn),-3%,-2,-26,13µM*,1,21µM*
O=C1CC2(CCN(C(=O)c3ccccc3Cl)CC2)Oc2ccccc21,x,5,-18,u,8,u
Cc1noc(C)c1S(=O)(=O)N1CCCC(C(=O)NCCc2ccc(Cl)cc2)C1 (stereo not drawn),1%,-72*,0,u,1,u
CC(C)CCNC(=O)c1ccc2c(c1)N(Cc1ccccc1)C(=O)CS2=O (stereo not drawn),-1%,u,-2,u,-5,21µM*
Cc1ccc(Cc2c(-c3ccc(C)cc3)nc3c(Cl)cc(C(F)(F)F)cn23)cc1,-12%,-17,65,u,0,u
O=C(/C=C/NNC(=O)c1ccccc1)c1ccccc1,0%,-53*,37,0.82µM*,-12,0.58µM*
Oc1ccccc1Nc1nc(-c2ccccc2)c2cc(Cl)ccc2n1,-1%,x,x,u,-4,u
COCCCN1C(=O)C(=O)/C(=C(/O)c2ccc(S(=O)(=O)N3CCOCC3)cc2)C1c1ccc(C(C)C)cc1 (stereo not drawn),x,-20,33,-8%,-13,3%
CCC(C)Sc1cccc(-c2nc3ccc(C)cn3c2NCc2ccccc2)c1 (stereo not drawn),4%,43,-104*!,21µM*,17,16µM*
COc1cccc(C(O)c2ncc(-c3ccc(C(F)(F)F)cc3)[nH]2)c1 (stereo not drawn),-20%,-23,11,u,1,u
O=C1NC[C@H](CCCCN2C[C@H](Cc3ccccc3)N(CC3CCCCC3)C(=O)C2=O)N(CC2CCCCC2)C1=O,2%,-23,-77*,29µM*,-2,u
Cc1ccnc2c([N+](=O)[O-])cccc12,0%,x,x,u,x,22µM*
COc1ccc(-n2nnnc2C(C2CC2)N2CCN(C/C=C/c3ccccc3)CC2)cc1 (stereo not drawn),1%,-81*,-9,u,-3,u
O=C(COc1ccccc1Cl)N(Cc1ccco1)Cc1ccco1,0%,x,x,23µM*,1,u
NC(c1ccc(F)c(F)c1)c1nc(-c2cc(F)cc(F)c2)cs1 (stereo not drawn),1%,-72*,5,u,9,-41%
CCN(CC)c1ccc(C(=C2C=CC(=[N+](CC)CC)C=C2)c2ccccc2)cc1,-8%,-105*,-120*,0.15µM*,-16,0.16µM*
CCOc1cc(NS(=O)(=O)c2ccc(NC(C)=O)cc2)c(OCC)cc1NC(=O)C(C)C,0%,9,6,-23%,9,u
Cc1ccc(NC(=O)CCc2nnc3ccc(N4CCC(C)CC4)nn23)nc1,-3%,-29,-53*,-3%,-16,-24%
Cc1nc(Nc2ccc3c(c2)OCCO3)c2oc3ccccc3c2n1,-8%,-2,-84*,21µM*,0,u
CC(C(=O)Nc1ccc(S(=O)(=O)N2CCCC2)cc1)N1CCCC(C(N)=O)C1 (stereo not drawn),-1%,7,11,-1%,5,-5%
COc1ccccc1-c1nc2ccccc2nc1-c1ccccc1,u,1,17,u,-4,18µM*
CCC(CC)C(=O)Nc1ccc(Cl)c(Cl)c1,2%,39,13,13µM*,-10,-29%
O=c1[nH]c(NCCO)nnc1Cc1ccccc1,-2%,10,10,2%,8,11%
SMILES,ClpP mod,D3 antag,IL1B secr inh,TDP1 cell noCPT,DRD3 agonist,DT40 TDP1 CPT
Cc1ccc(-c2nc(CCNC(=O)C(=O)Nc3ccc(C)c(Cl)c3)cs2)cc1,0%,x,x,u,3,u
Cc1cccc(CS(=O)(=O)CC2Nc3ccc(C(=O)NCc4ccccc4)cc3NC2=O)c1 (stereo not drawn),u,x,x,6.5µM*,5,12µM*
Cc1ccc(NC(=O)CN(C)C(=O)c2sc3cc(Cl)ccc3c2Cl)cc1,4%,-7,5,-20%,-21,-16%
CC(C)Cn1c(SCC(=O)NCc2ccc(Cl)cc2)nnc1-c1cccc(S(=O)(=O)N2CCOCC2)c1,0%,25,-1,21µM*,2,u
COc1ccc2oc(=O)c(-c3nc4ccc(C)cc4[nH]3)cc2c1,-6%,x,x,1.5µM*,-2,1µM*
CNS(=O)(=O)c1ccc(NC(=O)c2cc(-c3ccncc3)nc3ccc(Cl)cc23)cc1,1%,3,0,-12%,1,-20%
Cc1ccc(C(C)C)cc1OCC(=O)NC1CCCCCCC1,-4%,-15,-57*,u,-5,18µM*
O=C(NCCCN1CCOCC1)NC12CC3CC(CC(C3)C1)C2,0%,-8,11,-29%,-2,-15%
CC(C)NC(=O)Nc1ccc2c(c1)C(=O)N([C@H](C)CO)C[C@H](C)[C@@H](CN(C)C(=O)NC(C)C)O2,1%,6,9,0%,3,-1%
CN(Cc1nc2ccccc2c(=O)[nH]1)C(=O)c1cccc(NC(=O)c2cccs2)c1,-2%,-4,3,u,-19,u
O=C1c2ccccc2NC(c2c(Cl)cccc2Cl)N1Cc1ccccc1 (stereo not drawn),32µM*,-25,u,18µM*,-2,16µM*
COC(=O)[C@]1(CC(C)C)N[C@H](c2ccc(-c3ccc(OC)cc3)cc2)[C@@H]2C(=O)N(C)C(=O)[C@@H]21,4%,-20,-1,16µM*,-3,u
Cc1ccccc1CC1(C)C(=O)Nc2ccc(S(=O)(=O)NC3CCCCC3)cc21 (stereo not drawn),-1%,8,63,21µM*,6,u
O=C(O)CSc1c(Cl)c(=O)oc2ccc(Cl)cc12,-3%,18,10,2%,8,-5%
Oc1ccc(N=Nc2ccc(Br)cc2)c(O)c1,1%,5,72,23µM*,-1,26µM*
COc1ccc(NC(=O)CCc2nnc3ccc(N4CCN(c5cccc(OC)c5)CC4)nn23)cc1,0%,36,-1,15µM*,1,u
COc1cc(NC(=O)CNc2cccc(S(=O)(=O)N3CCOCC3)c2)cc(OC)c1,-10%,-21,-4,u,-5,u

# Screening data deposited in PubChem by National Center for Advancing Translational Sciences (NCATS).
